# PubChem BioAssay (NCATS)
# Results filed as inconclusive are left out. Values without a mark were called inactive. The source made the active and inactive calls. The call rests on the fitted dose curve; in most records, active means well fitted inhibition curve with a large enough effect; inconclusive means small, poorly fitted or top-dose-only effect; inactive means flat fitted curve, though single readings scatter.
# Tested on: MCC-26
# Experiment: qHTS assay to identify novel small-molecules to repurpose for Merkel cell carcinoma treatment (AID 1296009); further: nearly all actives have a fitted effect of over 60% in size
# Details: MCC and control cell lines, CellTiter-Glo viability, 72 h; series mostly up to 46 µM; activity change, negative = cytotoxicity: at the top concentration
# Text: MCC is a rare and aggressive neuroendocrine skin cancer with limited treatment options. Approximately 80% of MCCs have the Merkel cell polyomavirus (MCPyV) DNA integrated into the host genome (virus-positive: VP-MCC) and viral oncogenes drive oncogenesis. The remaining MCCs are virus-negative (VN-MCC) and are caused by UV mutagenesis. To identify novel treatments for VP-MCC and/or VN-MCC we screened three VP-MCC cell lines (WAGA, MKL-1, MKL-2), three VN-MCC cell lines (MCC-13, MCC-26, UISO), and four immortalized, non-transformed control cell lines (HaCaT, HEK293T, CRL7250, NIH-3T3) against ~2,400 compounds in the NCGC Pharmaceutical Collection (NPC) and ~1,900 compounds in the Mechanism Interrogation PlatE (MiPE). Using cell viability as a readout (CellTiter-Glo assay) we found both overlapping and distinct drugs that can be repurposed for the treatment of VP-MCC and VN-MCC.
# A high-throughput screen was conducted in 1536-well white flat bottom plates (Corning) on a Kalypsys robotic system. Cell lines WAGA, MKL-1, MKL-2, MCC-13, MCC-26, UISO, HaCaT, HEK293T, CRL7250, and NIH-3T3 were screened against 2 small molecule annotated drug libraries NPC and MIPE in dose response (8 and 11 pt. respectively) measuring cell viability after 72 hours of incubation. […] A 1,536 pintool (Kalypsys) was used to transfer 23 nL of compound in DMSO to the 1,536-well assay plates. After 72 hr incubation at 37 degree celsius, 2.5 uL of CellTiter-Glo (Promega) was dispensed into each well using a BiorapTR. Plates were incubated at room temperature for 10 min, transferred to a ViewLux (PerkinElmer) and the luminescence was recorded using an exposure time of 2 seconds. Relative luminescence units (RLUs) were normalized to in-plate controls (no cells as a positive (cytotoxicity) control, DMSO as negative control) and the normalized data was processed using NCATS in-house software.
# On the % scale 0 is the no-effect control and ±100 the full control effect; potency means the concentration at half of the fitted maximal effect.
Compound,"activity change, negative = cytotoxicity",Potency
[N-]=[N+]=CC(=O)OC[C@H](N)C(=O)O,-12.1%,–
C=C(C)[C@H]1CN[C@H](C(=O)O)[C@H]1CC(=O)O,13.3%,–
CN1CC[C@]23c4c5ccc(O)c4O[C@H]2[C@@H](O)C=C[C@H]3[C@H]1C5,-15.5% [at 92.7 µM],–
C[C@]12CC[C@@H]3c4ccc(OC(=O)N(CCCl)CCCl)cc4CC[C@H]3[C@@H]1CC[C@@H]2OP(=O)(O)O,5.58%,–
CCC(C)C(C)(COC(N)=O)COC(N)=O (stereo not given),5.66%,–
C=CCC1(C(C)CC)C(=O)NC(=O)NC1=O (stereo not given),-3.03%,–
C[C@]12CC[C@@H]3c4ccc(OC(=O)N(CCCl)CCCl)cc4CC[C@H]3[C@@H]1CC[C@@H]2O,-5.79%,–
CC1(C)C(C=C(Cl)Cl)C1C(=O)OC(C#N)c1cccc(Oc2ccccc2)c1 (stereo not given),5.01%,–
CN1C(=O)CCS(=O)(=O)C1c1ccc(Cl)cc1 (stereo not given),–,inactive
CC(=O)NC1CCSC1=O (stereo not given),4.64%,–
CN(C)CCc1c[nH]c2cccc(OP(=O)(O)O)c12,-9.66% [at 92.7 µM],–
CCOP(=S)(OCC)Oc1ccc2c(C)c(Cl)c(=O)oc2c1,16.8%,–
Oc1ccc(Cl)cc1,3.05%,–
CNC(C)(C)Cc1ccccc1,0.36%,–
COc1ccc2c3c1O[C@H]1[C@H](O)CC[C@H]4[C@@H](C2)N(C)CC[C@@]341,-7.89% [at 92.7 µM],–
Cc1ncsc1CCCl,9.35%,–
NCCc1ccc(O)cc1,12.3%,–
C[C@]12CC[C@H]3[C@@H](CCC4=CC(=O)CC[C@@H]43)[C@@H]1CC[C@@H]2OC(=O)CCc1ccco1,14.9%,–
O=C1c2ccccc2C(=O)C1C(=O)C(c1ccccc1)c1ccccc1,6.6%,–
O=C(O)CCCc1ccc(N(CCCl)CCCl)cc1,–,inactive

Compound,"activity change, negative = cytotoxicity",Potency
C#CC(O)(C=CCl)CC (stereo not given),12.8%,–
COc1cccc2c1C(=O)c1c(O)c3c(c(O)c1C2=O)C[C@@](O)(C(=O)CO)CC3OC1CC(N2CCOC(OC)C2)C(O)C(C)O1 (stereo not given in full),–,47.3 nM (active)
CCN(CCO)CCn1c(Cc2ccccc2)nc2c1c(=O)n(C)c(=O)n2C,8.57%,–
ClCCN1CCCC1,3.78%,–
C[N+]1(CCF)[C@@H]2CC[C@H]1CC(OC(=O)C(O)(c1ccccc1)c1ccccc1)C2 (stereo not given in full),4.71%,–
CCCCC/C=C\C/C=C\C/C=C\C/C=C\CCCC(=O)NCC(=O)O,9.83%,–
Nc1ccccc1C(=O)O,8.08%,–
CCCOC(=O)c1cncn1C(C)c1ccccc1 (stereo not given),5.71%,–
CC(C)(N)Cc1ccccc1Cl,4.47%,–
Nc1nc(N)nc(NC2CC2)n1,-15.1%,–
COc1cccc(C(=O)CCN[C@@H](C)[C@H](O)c2ccccc2)c1,3.42%,–
COP(=S)(OC)SCN1C(=O)c2ccccc2C1=O,1.61%,–
c1ccc2c(c1)sc1ccccc12,13.7%,–
c1ccc(N2CCNCC2)cc1,8.48%,–
CN1CCC(O)(c2ccc(F)cc2)C(C(=O)c2ccc(F)cc2)C1 (stereo not given),5.83%,–
CCCCCCCCCC(=O)O[C@H]1CC[C@H]2[C@@H]3CCC4=CC(=O)CC[C@@H]4[C@H]3CC[C@]12C,3%,–
CC(C)C[C@H](CN)CC(=O)O,4.83%,–
O=c1[nH]c2ccccc2n1C1CCNCC1,-7.06%,–
O=C(Nc1ccc(Br)cc1)c1cc(Br)cc(Br)c1O,-4.01%,–
CC(C)NC(C)C,14.7%,–
